Test in all cases: universal protein binding microarray (PBM); transcription factors of Arabidopsis thaliana; high values mean tight binding
One test has as its target GST-NTL6(1-168) (Arabidopsis thaliana, UniProt Q9SCK6 1-168). The following applies: protein: recombinant; tags: GST; chain copies: 2; dsDNA, one strand shown. The gist of the method: (§1)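 Each value is a normalised enrichment score (E-score) describing binding. The GST-tagged proteins, NAC-domain, full-length or DNA-binding-domain, were induced in cells (zinc-finger proteins with zinc acetate added) and purified on glutathione–Sepharose 4B. They were applied at 200 to 500 nM final, in duplicate, to double-stranded custom all-10-mer Agilent 4 × 180K arrays, and gapped and ungapped 8-mers were scored.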

The target of test [1] is T1, GST-ANAC092(1-285) full length (Arabidopsis thaliana, UniProt Q9FKA0 1-285).
T1 sequence: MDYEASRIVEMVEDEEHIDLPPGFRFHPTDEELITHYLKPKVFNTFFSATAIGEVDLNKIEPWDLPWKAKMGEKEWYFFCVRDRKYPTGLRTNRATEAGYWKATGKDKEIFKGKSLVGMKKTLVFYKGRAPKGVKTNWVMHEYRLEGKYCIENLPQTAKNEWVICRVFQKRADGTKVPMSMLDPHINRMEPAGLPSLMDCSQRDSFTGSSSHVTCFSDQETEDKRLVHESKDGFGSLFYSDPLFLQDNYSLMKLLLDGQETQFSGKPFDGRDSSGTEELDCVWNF
The following applies: protein: recombinant; tags: GST; chain copies: 2; dsDNA, one strand shown. The gist of the method: as §1

The target in the next test is T2, GST-VND3 NAC domain (Arabidopsis thaliana, UniProt Q9FH59 12-162).
T2 sequence: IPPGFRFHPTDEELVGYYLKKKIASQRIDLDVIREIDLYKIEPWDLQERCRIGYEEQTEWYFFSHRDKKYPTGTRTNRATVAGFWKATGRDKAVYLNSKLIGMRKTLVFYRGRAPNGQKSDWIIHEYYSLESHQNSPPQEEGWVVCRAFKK
The following applies: protein: recombinant; tags: GST; chain copies: 2; dsDNA, one strand shown. Summed up: as §1

The next test concerns the target GST-WRKY1(266-371) (Arabidopsis thaliana, UniProt Q9SI37 266-371). The following applies: protein: recombinant; tags: GST; dsDNA, one strand shown. Summed up: as §1
The target in the next test is T3, GST-ATAF1 NAC domain (Arabidopsis thaliana, UniProt Q39013 7-158).
T3 sequence: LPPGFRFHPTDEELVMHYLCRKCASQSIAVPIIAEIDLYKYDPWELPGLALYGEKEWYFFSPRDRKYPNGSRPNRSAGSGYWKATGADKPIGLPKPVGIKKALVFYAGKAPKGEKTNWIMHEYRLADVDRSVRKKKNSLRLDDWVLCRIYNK
The following applies: protein: recombinant; tags: GST; chain copies: 2; dsDNA, one strand shown. The gist of the method: as §1

For a further test, the target named is T4, GST-ANAC019 NAC domain (Arabidopsis thaliana, UniProt Q9C932 14-162).
T4 sequence: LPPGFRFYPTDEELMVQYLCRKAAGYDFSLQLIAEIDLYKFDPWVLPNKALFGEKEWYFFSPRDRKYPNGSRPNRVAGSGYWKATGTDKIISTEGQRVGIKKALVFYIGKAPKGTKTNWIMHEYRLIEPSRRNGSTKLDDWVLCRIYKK
The following applies: protein: recombinant; tags: GST; chain copies: 2; dsDNA, one strand shown. The gist of the method: as §1

In a further test the target is T5, GST-ANAC055(1-171) (Arabidopsis thaliana, UniProt Q9LDY8 1-171).
T5 sequence: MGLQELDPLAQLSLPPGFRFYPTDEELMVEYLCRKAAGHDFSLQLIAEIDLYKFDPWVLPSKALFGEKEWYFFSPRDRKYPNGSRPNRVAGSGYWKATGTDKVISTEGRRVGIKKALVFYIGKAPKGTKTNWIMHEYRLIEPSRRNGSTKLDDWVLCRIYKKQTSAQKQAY
The following applies: protein: recombinant; tags: GST; chain copies: 2; dsDNA, one strand shown. The gist of the method: as §1

For a further test, the target named is T6, GST-NTL8 NAC domain (Arabidopsis thaliana, UniProt Q9XIN7 14-156).
T6 sequence: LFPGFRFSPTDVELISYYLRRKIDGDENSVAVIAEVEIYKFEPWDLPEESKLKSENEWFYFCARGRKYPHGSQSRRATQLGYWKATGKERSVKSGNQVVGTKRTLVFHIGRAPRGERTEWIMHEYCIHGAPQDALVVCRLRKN
The following applies: protein: recombinant; tags: GST; chain copies: 2; dsDNA, one strand shown. Summed up: as §1

The target of the next test is T7, GST-VND7 NAC domain (Arabidopsis thaliana, UniProt Q9C8W9 9-158).
T7 sequence: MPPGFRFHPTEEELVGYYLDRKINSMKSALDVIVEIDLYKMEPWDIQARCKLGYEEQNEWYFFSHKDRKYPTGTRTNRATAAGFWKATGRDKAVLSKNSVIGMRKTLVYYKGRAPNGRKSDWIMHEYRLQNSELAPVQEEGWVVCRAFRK
The following applies: protein: recombinant; tags: GST; chain copies: 2; dsDNA, one strand shown. The gist of the method:
as §1

In the next test the target is T8, GST-NST2(1-184) (Arabidopsis thaliana, UniProt Q9M274 1-184).
T8 sequence: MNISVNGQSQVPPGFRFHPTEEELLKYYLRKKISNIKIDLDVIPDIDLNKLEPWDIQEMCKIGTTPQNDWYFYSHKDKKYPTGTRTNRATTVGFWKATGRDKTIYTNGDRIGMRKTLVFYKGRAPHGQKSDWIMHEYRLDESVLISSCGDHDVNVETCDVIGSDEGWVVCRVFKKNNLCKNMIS
The following applies: protein: recombinant; tags: GST; chain copies: 2; dsDNA, one strand shown. Summed up:
as §1

Another test addresses T9, GST-ANAC092(1-176) (Arabidopsis thaliana, UniProt Q9FKA0 1-176).
T9 sequence: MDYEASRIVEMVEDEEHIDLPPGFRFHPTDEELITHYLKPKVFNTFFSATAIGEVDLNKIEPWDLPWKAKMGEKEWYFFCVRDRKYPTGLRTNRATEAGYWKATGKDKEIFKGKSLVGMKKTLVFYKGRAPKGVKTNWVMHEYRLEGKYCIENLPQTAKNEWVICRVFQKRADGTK
The following applies: protein: recombinant; tags: GST; chain copies: 2; dsDNA, one strand shown. The gist of the method:
as §1

In the next test the target is T10, GST-NAP(1-166) (Arabidopsis thaliana, UniProt O49255 1-166).
T10 sequence: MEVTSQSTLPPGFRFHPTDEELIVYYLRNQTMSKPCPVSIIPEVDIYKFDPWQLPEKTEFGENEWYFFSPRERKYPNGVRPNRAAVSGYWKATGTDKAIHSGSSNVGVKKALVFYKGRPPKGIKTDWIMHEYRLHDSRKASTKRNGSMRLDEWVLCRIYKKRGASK
The following applies: protein: recombinant; tags: GST; chain copies: 2; dsDNA, one strand shown. Summed up: as §1

From publication PMC4081100, “A DNA-binding-site landscape and regulatory network analysis for NAC transcription factors in Arabidopsis thaliana” come the findings set out here.

Sequence of GST-WRKY1(266-371) (Q9SI37 266-371): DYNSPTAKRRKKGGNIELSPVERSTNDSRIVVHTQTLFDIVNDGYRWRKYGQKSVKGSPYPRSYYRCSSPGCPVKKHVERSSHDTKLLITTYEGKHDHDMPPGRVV
Sequence of GST-NTL6(1-168) (Q9SCK6 1-168): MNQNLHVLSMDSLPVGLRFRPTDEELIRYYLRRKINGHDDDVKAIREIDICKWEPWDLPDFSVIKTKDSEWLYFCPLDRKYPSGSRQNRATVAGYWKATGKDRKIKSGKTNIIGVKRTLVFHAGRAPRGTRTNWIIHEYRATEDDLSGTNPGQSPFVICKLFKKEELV

With ATAAGTCA, the binding signal amounted to 0.161 E-score with GST-NTL6(1-168), 0.101 E-score in test [1], 0.105 E-score in the test with GST-VND3 NAC domain and 0.443 E-score in the test with GST-WRKY1(266-371).
As for TAGTCAGA, the binding signal with GST-ATAF1 NAC domain was 0.0564 E-score; with GST-VND3 NAC domain it was 0.065 E-score; with GST-WRKY1(266-371), 0.428 E-score.
With AGAAAGTC, the binding signal with GST-ANAC019 NAC domain came to 0.0754 E-score; in the test with GST-ANAC055(1-171), 0.0896 E-score; with GST-ATAF1 NAC domain, 0.103 E-score; with GST-NTL8 NAC domain, 0.0673 E-score; in the test with GST-VND3 NAC domain it was 0.0756 E-score; with GST-WRKY1(266-371), 0.407 E-score.
In the case of AGGTCAGC, the binding signal stood at 0.078 E-score in the test with GST-VND7 NAC domain and 0.451 E-score with GST-WRKY1(266-371).
AGTCGGTC: the binding signal in the test with GST-WRKY1(266-371) worked out at 0.403 E-score.
As to GAAGTCAA, the binding signal stood at 0.104 E-score with GST-NTL6(1-168); 0.0675 E-score with GST-ANAC019 NAC domain; 0.0967 E-score with GST-ATAF1 NAC domain; 0.0673 E-score with GST-NTL8 NAC domain; 0.0707 E-score in the test with GST-VND7 NAC domain; 0.482 E-score with GST-WRKY1(266-371).
In the case of AAGGTCAG, the binding signal in the test with GST-ATAF1 NAC domain is 0.0646 E-score; in the test with GST-NTL8 NAC domain, 0.0579 E-score; with GST-VND3 NAC domain it was 0.0582 E-score; with GST-WRKY1(266-371), 0.425 E-score.
On to AAAAAGTC, for which the binding signal was 0.0791 E-score in the test with GST-ANAC019 NAC domain; 0.209 E-score with GST-ANAC055(1-171); 0.184 E-score with GST-ATAF1 NAC domain; 0.122 E-score with GST-NST2(1-184); 0.0525 E-score in the test with GST-NTL8 NAC domain; 0.0942 E-score with GST-VND3 NAC domain. Moreover, the binding signal with GST-WRKY1(266-371) came to 0.426 E-score.
ATTAGTCA: the binding signal with GST-ANAC055(1-171) stood at 0.0956 E-score; with GST-ATAF1 NAC domain, 0.109 E-score; with GST-VND3 NAC domain, 0.135 E-score; in the test with GST-WRKY1(266-371), 0.404 E-score.
Take GACCGGAA: the binding signal is 0.0538 E-score with GST-ANAC092(1-176); 0.213 E-score with GST-ANAC019 NAC domain; 0.0745 E-score in the test with GST-ANAC055(1-171); 0.0847 E-score in the test with GST-NTL8 NAC domain; 0.0568 E-score in the test with GST-VND7 NAC domain; 0.404 E-score in the test with GST-WRKY1(266-371).
Take AGGGTAAT: the binding signal with GST-ANAC092(1-176) is 0.113 E-score; with GST-NTL6(1-168), 0.143 E-score; in the test with GST-ANAC019 NAC domain, 0.116 E-score; in the test with GST-ANAC055(1-171), 0.17 E-score; with GST-ATAF1 NAC domain it was 0.114 E-score; in test [1], 0.108 E-score. For the same sequence, the binding signal with GST-NST2(1-184) turned out to be 0.0716 E-score; with GST-NTL8 NAC domain it was 0.441 E-score; in the test with GST-VND3 NAC domain, 0.121 E-score.
TAGTCAAA: the binding signal with GST-ANAC055(1-171) was determined as 0.136 E-score; with GST-ATAF1 NAC domain it was 0.272 E-score; in the test with GST-VND3 NAC domain it was 0.105 E-score; with GST-WRKY1(266-371), 0.477 E-score.
Take TTAGTCAA: the binding signal with GST-ANAC019 NAC domain worked out at 0.12 E-score; with GST-ATAF1 NAC domain, 0.107 E-score; in [1], 0.0778 E-score; with GST-VND3 NAC domain it was 0.11 E-score; with GST-WRKY1(266-371), 0.481 E-score.
As for AGGAAACT, the binding signal with GST-ANAC092(1-176) came out at 0.174 E-score; with GST-NTL6(1-168) it was 0.227 E-score; in the test with GST-ANAC055(1-171), 0.0635 E-score; with GST-ATAF1 NAC domain it was 0.0874 E-score; in [1] it was 0.186 E-score; in the test with GST-NAP(1-166), 0.0881 E-score. Moreover, the binding signal in the test with GST-NST2(1-184) turned out to be 0.125 E-score; with GST-NTL8 NAC domain it was 0.426 E-score; with GST-VND7 NAC domain, 0.131 E-score.
As for AGCTTGAC, the binding signal stood at 0.0728 E-score in the test with GST-ANAC092(1-176); 0.0936 E-score with GST-ANAC019 NAC domain; 0.065 E-score in test [1]; 0.0572 E-score with GST-NAP(1-166); 0.099 E-score with GST-VND7 NAC domain; 0.447 E-score with GST-WRKY1(266-371).
Consider AATTGACC, for which the binding signal with GST-ANAC055(1-171) stood at 0.0684 E-score; with GST-ATAF1 NAC domain, 0.176 E-score; in the test with GST-NST2(1-184) it was 0.0795 E-score; in the test with GST-NTL8 NAC domain it was 0.0822 E-score; with GST-VND3 NAC domain it was 0.115 E-score; with GST-WRKY1(266-371), 0.47 E-score.
Turning to AATTTGAC, the binding signal with GST-ANAC055(1-171) came out at 0.0892 E-score; with GST-ATAF1 NAC domain it was 0.237 E-score; with GST-VND3 NAC domain, 0.0556 E-score; in the test with GST-WRKY1(266-371), 0.451 E-score.
AGTCAAAT: the binding signal was 0.213 E-score with GST-ATAF1 NAC domain, 0.113 E-score with GST-NAP(1-166), 0.152 E-score with GST-VND7 NAC domain and 0.476 E-score with GST-WRKY1(266-371).
In the case of AGTCTTTG, the binding signal was 0.0553 E-score in the test with GST-ANAC092(1-176); 0.0583 E-score with GST-NTL6(1-168); 0.0679 E-score with GST-ANAC019 NAC domain; 0.0944 E-score in the test with GST-ANAC055(1-171); 0.125 E-score in the test with GST-VND7 NAC domain; 0.424 E-score with GST-WRKY1(266-371).
